Source: PubChem (National Center for Advancing Translational Sciences (NCATS))
The list is not random: actives were taken first. Their share in the collection is about 2.1%.
TDP-43 yeast inh – TDP-43 toxicity inhibition in yeast | TDP-43 expressing yeast growth rescue, BacTiter-Glo, 24 h | Potency, µM (titrated, usually from 46.1 µM), for inactives: at the highest dose growth rescue (activation), most hits filed as activators | 1.8% of 410,000 active; further: % of control where 0% means no effect; nearly all actives have a fitted effect of over 50% in size
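In this qHTS, compounds that restore growth of yeast expressing TDP-43 appear as activators. Cells (OD600=0.02, galactose medium, raffinose-pregrown) are incubated with compound 24 hr at 30 deg C and growth is quantified by BacTiter-Glo.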
aSyn rescue – rescues yeast growth from alpha-synuclein toxicity; AID 652106; Yeast expressing alpha-synuclein, growth rescue, BacTiter-Glo, 24 h; Potency, µM (titrated, usually from 46.1 µM), inactives show at the highest dose growth rescue (activation), most hits filed as activators; 0.14% of 370,000 active; further: % of control where 0% means no effect; nearly all actives have a fitted effect of over 65% in size
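Screening used galactose-induced yeast with toxic alpha-synuclein levels, exposed to compound for 24 hr at 30 deg C. Cell growth, read with BacTiter-Glo luminescence, gave the measured signal.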
Abeta rescue – compounds reversing amyloid beta toxicity in yeast. 0.063% of 410,000 active. Potency, µM (doses to about 46.1 µM), most hits filed as activators. AID 1347071. yeast expressing A-beta42, growth rescue, OD600, 48 h; response scale: 0% DMSO, 100% iron-clioquinol control; further: nearly all actives have a fitted effect of over 55% in size
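Yeast growth medium received pinned compounds, then yeast cells expressing toxic A-beta were added; plates incubated at 30 C for 48 hr. Growth read as absorbance at 600 nm, normalized to DMSO and equimolar FeCl3 plus clioquinol controls.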
FUS suppressor – rescues growth of FUS-expressing yeast; S. cerevisiae FUS-expressing, growth rescue, OD600, 24 h; Potency, µM (highest dose often 76.6 µM), most hits filed as activators; 0.24% of 390,000 active;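 further: plate controls were DMSO vehicle for no effect and reference control for full effect; nearly all actives have a fitted effect of over 55% in size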
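S. cerevisiae expressing FUS from galactose induction served as the toxicity model. Growth after 24hr at 30C, read as absorbance at 600 nm, indicates suppression of toxicity; compounds dosed at several concentrations.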
Starred values were filed as active, the others as inactive. The call rests on the fitted dose curve; in most records, active means well fitted curve in the direction sought with a large enough effect; inconclusive means small, poorly fitted or top-dose-only effect, or another doubt; inactive means no such curve, though single readings can be large; an effect the other way counts as inactive or inconclusive. Potency means the concentration at half of the fitted maximal effect.

For COC(=O)c1ccc(-n2c(CCC(=O)O)ccc2-c2ccc(C)cc2)cc1 the results were TDP-43 yeast inh -13.0%, aSyn rescue 21.0%, Abeta rescue inactive and FUS suppressor inactive.
For Cc1ccc2c(c1)c1c3n2CCN(C(=O)C2CC2)C3CCC1 (configuration not stated) the results were TDP-43 yeast inh 28.2µM*, aSyn rescue 2.0%, Abeta rescue inactive and FUS suppressor inactive.
Clc1ccc(Cl)c2sc(N3CCCC3)nc12 was read as TDP-43 yeast inh 7.08µM*, aSyn rescue 19.3%, Abeta rescue inactive and FUS suppressor inactive.
`CCOc1cc(CNC(=O)c2ccccc2NC(=O)c2nsc3ccccc23)ccc1OC` gave TDP-43 yeast inh 12.0%, Abeta rescue inactive and FUS suppressor inactive.
O=C(COc1ccccc1)NNc1nc2c(F)cccc2s1 was read as TDP-43 yeast inh 11.2%, aSyn rescue 0.9%, Abeta rescue inactive and FUS suppressor inactive.
For COC(=O)[C@]1(C)CN(C(=O)OC(C)(C)C)C2=C1C(=O)C[C@](C)(C(=O)OC(C)(C)C)C2 the results were FUS suppressor inactive.
Screening CCOc1ccc(CCNC(=O)c2ccc3c(c2)N(Cc2ccccc2)C(=O)c2ccccc2S3=O)cc1OCC (configuration not stated) returned TDP-43 yeast inh 18.0%, Abeta rescue inactive and FUS suppressor 25.1µM*.
For COc1cccc(/C=N/NC(=O)C(=O)Nc2ccccc2OC(F)(F)C(F)F)c1O the results were TDP-43 yeast inh -1.7%, aSyn rescue 22.4µM*, Abeta rescue inactive and FUS suppressor inactive.
For COc1ccc(-c2cc(C(=O)N=Nc3c(O)[nH]c4ccccc34)[nH]n2)cc1 the results were FUS suppressor inactive.
`COc1cc(-c2nc(C)c(C(C)=O)n2O)ccc1OCC(=O)Nc1ccc(F)cc1` gave TDP-43 yeast inh 19.3%, aSyn rescue -5.6%, Abeta rescue inactive and FUS suppressor inactive.
For Oc1ccc(CNc2ccccc2Br)c2cccnc12 the results were FUS suppressor 17.8µM*.
Screening CCc1nc2ccc(C(=O)Nc3cc(-c4ccccc4)ccc3OC)cn2c1N(CC)Cc1cccc(Br)c1 returned TDP-43 yeast inh 15.8µM*, aSyn rescue -0.2%, Abeta rescue inactive and FUS suppressor inconclusive.
Screening CCC(=O)Nc1ccc(-c2nnc(SCc3ccccc3)n2C)cc1 returned aSyn rescue -12.3%.
For COc1ccc(-c2cccc(NS(=O)(=O)c3cccs3)c2)nn1 the results were TDP-43 yeast inh 22.2%, Abeta rescue inactive and FUS suppressor inactive.
Screening CC1CCN(S(=O)(=O)c2cc(C(=O)N3CCN(c4cccc(Cl)c4)CC3)n(C)c2)CC1 returned TDP-43 yeast inh 9.3%, Abeta rescue inactive and FUS suppressor inconclusive.
For COc1cccc(NC(=O)C(=O)NCC(c2ccc3c(c2)OCO3)N2CCOCC2)c1 (configuration not stated) the results were TDP-43 yeast inh -7.8%, Abeta rescue inactive and FUS suppressor inactive.
For O=C(O)c1[nH]c2ccc([N+](=O)[O-])cc2c1-c1ccccc1 the results were TDP-43 yeast inh -14.4%, aSyn rescue -8.4%, Abeta rescue inconclusive and FUS suppressor inactive.
Screening Cn1c(SCC(=O)Nc2ccc(Cl)cc2F)nnc1-c1ccco1 returned TDP-43 yeast inh 21.6%, aSyn rescue 2.82µM*, Abeta rescue inactive and FUS suppressor inactive.
Screening COc1ccc(OC)c(NC(=O)CSc2n[nH]c(-c3ccccc3Cl)n2)c1 returned TDP-43 yeast inh 23.4%, Abeta rescue inactive and FUS suppressor inactive.
For Cc1ccc2c(c1)N(C(=O)NCc1ccccc1)CCO2 the results were TDP-43 yeast inh 17.8µM*, Abeta rescue inactive and FUS suppressor inactive.
COc1cc(C(O)c2nc(-c3ccc(C)c(C)c3)cs2)ccc1F (configuration not stated) was read as TDP-43 yeast inh 35.5µM*, aSyn rescue inconclusive, Abeta rescue inactive and FUS suppressor inactive.
For COc1ccccc1N1CCN(C(=O)CCNS(=O)(=O)c2ccc(Br)s2)CC1 the results were TDP-43 yeast inh 22.4µM*, aSyn rescue inconclusive, Abeta rescue inactive and FUS suppressor inactive.
COc1ccc(N2C(=O)CC(N3CCC(O)(c4ccc(Br)cc4)CC3)C2=O)cc1 (configuration not stated) was read as TDP-43 yeast inh 20µM*, aSyn rescue 8.9%, Abeta rescue inactive and FUS suppressor inactive.
COc1cccc(CNC(=O)c2ccc(-n3c(C)cc4c3CCC(C)C4)cc2)c1 (configuration not stated) was read as TDP-43 yeast inh 3.0%, Abeta rescue inactive and FUS suppressor inactive.
S=C(NCCc1ccccc1)NCc1cccc(Cl)c1 was read as TDP-43 yeast inh 22.6%, aSyn rescue 4.0%, Abeta rescue 15.8µM* and FUS suppressor inactive.
`O=C(CN1CCN(c2nc(-c3ccccc3)cs2)CC1)Nc1ccc(Cl)c(Cl)c1` gave FUS suppressor inactive.
CCN(CC)C(=S)SCC(=O)Nc1ccc(F)cc1 was read as TDP-43 yeast inh 14.1µM*, aSyn rescue 8.3%, Abeta rescue inactive and FUS suppressor inactive.
Screening Cc1nc(-c2ccccn2)nc(SCC(=O)c2ccccc2)c1Cl returned TDP-43 yeast inh 17.8µM*, aSyn rescue 7.4%, Abeta rescue inactive and FUS suppressor inactive.
`Cc1cccc(C2=NN(c3ccc(Br)cc3)[C@@H](C(=O)N3CCOC3=O)[C@@H]2C)c1` gave TDP-43 yeast inh 11.4%, aSyn rescue inconclusive, Abeta rescue inactive and FUS suppressor inactive.
`COc1ccc(OC)c(NC(=O)c2ccc(Cl)cc2)c1` gave TDP-43 yeast inh -13.2%, aSyn rescue -1.0%, Abeta rescue inactive and FUS suppressor inactive.
For Cc1cc(SCC(=O)OCC(=O)NCC2CCCO2)c(C)cc1Br (configuration not stated) the results were TDP-43 yeast inh 25.1µM*, aSyn rescue 4.7%, Abeta rescue inactive and FUS suppressor inactive.
Screening O=C(Nc1cccc(C(F)(F)F)c1)C1Cc2c(-c3cccc(F)c3)ccnc2O1 (configuration not stated) returned TDP-43 yeast inh 25.1µM*, aSyn rescue inconclusive, Abeta rescue inactive and FUS suppressor inconclusive.
Screening COc1ccc(CNC(=O)c2ccc3c(Cl)c4c(nc3c2)CCCC4)c(OC)c1 returned TDP-43 yeast inh 20µM*, Abeta rescue inactive and FUS suppressor inactive.
For CCN(Cc1ccccc1)C(=O)CCCN1C(=O)COc2ccc(C)cc21 the results were FUS suppressor inactive.
